Assay results published in PubChem BioAssay (Tox21).
Results filed as inconclusive are left out. Entries that show only a call come without a potency. Active and inactive are the calls of the source. Unless noted, the call rests on the fitted dose curve.

How the values were obtained:
[1] = target: Estrogen receptor beta (Homo sapiens) (UniProt Q92731); experiment: qHTS assay to identify small molecule agonists of the estrogen receptor beta (ER-beta) signaling pathway (AID 1259377; active means well fitted activation curve with a large enough effect in the signal ratio in the repeat runs, not every such curve was filed as active; the % refers to the signal ratio)
Procedure, shortened: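 Measured by fluorescence intensity from a B/G FRET beta-lactamase substrate (2 h, room temperature) in ER-beta-UAS-bla HEK293T cells treated with DMSO-dissolved compounds for 16 hr at 37C and 5% CO2.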

[2] = target: Estrogen receptor beta (Homo sapiens) (UniProt Q92731); experiment: qHTS assay to identify small molecule antagonists of the estrogen receptor beta (ER-beta) signaling pathway (AID 1259378; active means well fitted inhibition curve with a large enough effect in the signal ratio in the repeat runs, not every such curve was filed as active; the % refers to the signal ratio)
Procedure, shortened: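 Antagonist mode: compounds added to beta-lactamase reporter HEK293T ER-beta-UAS cells stimulated with E2 (1nM final), 16 hr at 37C. LiveBLAzer B/G FRET substrate, 2 hours room temperature, fluorescence read-out.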

[3] = qHTS assay to identify small molecule agonists of the androgen receptor (AR) signaling pathway in the presence of an antagonist - cell viability counter screen (AID 1259379; active means well fitted curve in the direction sought with a large enough effect in the repeat runs; an effect the other way counts as inactive or inconclusive;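 further: MDA-kb2 human breast cancer cells carrying an MMTV luciferase reporter; series mostly up to about 92 µM; nearly all actives have a fitted effect of over 25% in size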)
Procedure, shortened: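 In MDA-kb2 cells (human breast carcinoma, MMTV-luciferase), compounds at 15 concentrations plus 3.0uM nilutamide; 16 hr, 37C, 0% CO2; CellTiter-Fluor fluorescence read for viability.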

[4] = qHTS assay to identify small molecule agonists of the estrogen receptor beta (ER-beta) signaling pathway - cell viability counter screen (AID 1259380; active means well fitted curve in the direction sought with a large enough effect in the repeat runs; an effect the other way counts as inactive or inconclusive; further: nearly all actives have a fitted effect of over 30% in size)
Procedure, shortened: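 Viability of ER-beta-UAS-bla HEK293T cells was determined by CellTiter-Glo luminescence following 16 hr treatment with test compounds at 37C.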

[5] = qHTS assay to identify small molecule antagonists of the estrogen receptor beta (ER-beta) signaling pathway - cell viability counter screen (AID 1259382; active means well fitted curve in the direction sought with a large enough effect in the repeat runs; an effect the other way counts as inactive or inconclusive;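 further: HEK293T cells carrying ER-beta-UAS-bla reporter stimulated with estradiol; series mostly up to about 92 µM; nearly all actives have a fitted effect of over 55% in size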)
Procedure, shortened: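 Tox21 10K library tested in qHTS format on ER-beta-bla HEK293T cells stimulated with 1nM E2; 16 hr treatment at 37C. Same-well CellTiter-Glo luminescence served as the cell viability measure.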

[6] = target: Estrogen receptor (Homo sapiens) (UniProt P03372); experiment: qHTS assay to identify small molecule agonists of the estrogen receptor alpha (ER-alpha) signaling pathway in the presence of an antagonist (AID 1259383); further: top concentration of the series differs between compounds; nearly all actives have a fitted effect of over 15% in size
Procedure, shortened: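 In VM7Luc4E2 cells, 4,000 per well, compounds at 15 concentrations were co-incubated 22hr at 37C with 10.0nM final ICI-182,780. Luminescence from the stably transfected 4×ERE-luciferase reporter was recorded 30min after ONE-Glo addition.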

[7] = qHTS assay to identify small molecule agonists or antagonists of the thyroid stimulating hormone receptor (TSHR) signaling pathway - wild type cell line counter screen (AID 1259384)
Procedure, shortened: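 Counter screen in untransfected Hek293: compounds (15-point titration, triplicate) plus phosphodiesterase inhibitor Ro20-1724 added after 18 h plating; 30 min RT. Intracellular cAMP via competitive d2/cryptate immunoassay, 1 h incubation.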

[8] = target: Thyrotropin receptor (Homo sapiens) (UniProt P16473); experiment: qHTS assay to identify small molecule antagonists of the thyroid stimulating hormone receptor (TSHR) signaling pathway (AID 1259385); further: nearly all actives have a fitted effect of over 20% in size
Procedure, shortened: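 Antagonist mode: compound-treated TSHR-expressing HEK293 cells were stimulated with 1.5 ng/mL TSH (final) in presence of Ro20-1724 for 30 min at RT. HTRF cAMP detection after 1 h; each compound tested at 15 concentrations, triplicate.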

[9] = qHTS assay to identify small molecule antagonists of the sonic hedgehog signaling (Shh) pathway (AID 1259369); further: nearly all actives have a fitted effect of over 45% in size; further: potency means the concentration at half of the fitted maximal effect
Procedure, shortened: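 Screening used 3T3Gli1-Luc cells at 2,000 per well, compounds delivered in DMSO, and conditioned medium as agonist stimulus; plates incubated 24hr at 37 C and 5% CO2 before a 30min luciferase step.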

[10] = target: Androgen receptor (Homo sapiens) (UniProt P10275); experiment: qHTS assay to identify small molecule agonists of the androgen receptor (AR) signaling pathway in the presence of an antagonist (AID 1259381); further: nearly all actives have a fitted effect of over 15% in size
Procedure, shortened: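 Here, 15-concentration compound series were pin-transferred onto MDA-kb2 MMTV-luciferase cells already dosed with nilutamide (3.0uM final). After 16hr at 37C, ONE-Glo was added and luminescence read 30min later at room temperature.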

Chain of Estrogen receptor (Homo sapiens) (P03372 whole entry, looked up): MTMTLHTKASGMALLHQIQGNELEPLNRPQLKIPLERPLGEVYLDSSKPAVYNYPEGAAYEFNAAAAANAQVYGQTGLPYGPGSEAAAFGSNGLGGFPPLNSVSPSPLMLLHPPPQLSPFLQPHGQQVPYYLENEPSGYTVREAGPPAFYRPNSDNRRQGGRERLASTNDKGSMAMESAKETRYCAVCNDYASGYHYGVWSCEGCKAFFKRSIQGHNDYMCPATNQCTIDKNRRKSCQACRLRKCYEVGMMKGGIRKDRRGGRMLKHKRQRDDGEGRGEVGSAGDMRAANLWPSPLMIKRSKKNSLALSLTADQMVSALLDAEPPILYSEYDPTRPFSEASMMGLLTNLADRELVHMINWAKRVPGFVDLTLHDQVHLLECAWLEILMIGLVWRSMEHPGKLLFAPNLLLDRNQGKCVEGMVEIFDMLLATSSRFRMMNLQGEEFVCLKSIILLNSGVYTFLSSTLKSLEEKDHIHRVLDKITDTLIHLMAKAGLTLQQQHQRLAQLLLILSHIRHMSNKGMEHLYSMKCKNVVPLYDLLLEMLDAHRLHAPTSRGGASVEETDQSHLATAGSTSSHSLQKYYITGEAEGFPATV
Chain of Estrogen receptor beta (Homo sapiens) (Q92731 whole entry, looked up): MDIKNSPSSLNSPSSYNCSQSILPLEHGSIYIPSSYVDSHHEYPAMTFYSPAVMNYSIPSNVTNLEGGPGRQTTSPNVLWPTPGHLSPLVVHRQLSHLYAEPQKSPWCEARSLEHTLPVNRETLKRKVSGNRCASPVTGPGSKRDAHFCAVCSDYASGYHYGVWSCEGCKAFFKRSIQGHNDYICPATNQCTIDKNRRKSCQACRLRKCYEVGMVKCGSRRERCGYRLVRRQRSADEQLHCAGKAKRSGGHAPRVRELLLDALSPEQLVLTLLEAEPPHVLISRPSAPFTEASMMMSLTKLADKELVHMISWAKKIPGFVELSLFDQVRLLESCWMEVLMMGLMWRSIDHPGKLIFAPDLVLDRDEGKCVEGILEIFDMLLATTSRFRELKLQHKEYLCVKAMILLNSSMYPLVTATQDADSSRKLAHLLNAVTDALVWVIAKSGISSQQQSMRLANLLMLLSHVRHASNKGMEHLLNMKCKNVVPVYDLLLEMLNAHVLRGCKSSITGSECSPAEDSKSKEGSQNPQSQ
Chain of Androgen receptor (Homo sapiens) (P10275 whole entry, looked up): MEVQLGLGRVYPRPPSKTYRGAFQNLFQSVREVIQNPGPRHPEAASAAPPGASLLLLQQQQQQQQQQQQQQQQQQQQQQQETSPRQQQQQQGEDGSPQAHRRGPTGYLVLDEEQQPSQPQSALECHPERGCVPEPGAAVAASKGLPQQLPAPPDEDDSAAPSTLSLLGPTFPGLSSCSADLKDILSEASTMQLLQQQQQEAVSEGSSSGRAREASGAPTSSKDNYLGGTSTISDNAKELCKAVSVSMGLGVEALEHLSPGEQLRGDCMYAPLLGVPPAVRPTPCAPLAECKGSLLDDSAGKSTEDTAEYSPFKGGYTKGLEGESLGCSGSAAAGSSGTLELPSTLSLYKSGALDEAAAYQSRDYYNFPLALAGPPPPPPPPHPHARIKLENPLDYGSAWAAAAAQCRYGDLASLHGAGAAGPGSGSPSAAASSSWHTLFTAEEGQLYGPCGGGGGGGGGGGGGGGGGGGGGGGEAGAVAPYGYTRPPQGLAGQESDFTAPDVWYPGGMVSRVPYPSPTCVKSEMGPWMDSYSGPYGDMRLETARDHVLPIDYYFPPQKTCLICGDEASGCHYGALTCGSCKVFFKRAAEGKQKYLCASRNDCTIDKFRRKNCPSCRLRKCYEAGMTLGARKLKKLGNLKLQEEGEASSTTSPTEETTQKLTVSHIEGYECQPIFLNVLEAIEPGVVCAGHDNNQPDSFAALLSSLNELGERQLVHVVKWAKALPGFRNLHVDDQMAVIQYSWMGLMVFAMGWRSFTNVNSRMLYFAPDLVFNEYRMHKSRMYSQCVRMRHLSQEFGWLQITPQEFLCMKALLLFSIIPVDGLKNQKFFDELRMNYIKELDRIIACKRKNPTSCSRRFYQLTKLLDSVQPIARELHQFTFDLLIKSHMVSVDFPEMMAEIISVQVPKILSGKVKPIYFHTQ
Chain of Thyrotropin receptor (Homo sapiens) (P16473 whole entry, looked up): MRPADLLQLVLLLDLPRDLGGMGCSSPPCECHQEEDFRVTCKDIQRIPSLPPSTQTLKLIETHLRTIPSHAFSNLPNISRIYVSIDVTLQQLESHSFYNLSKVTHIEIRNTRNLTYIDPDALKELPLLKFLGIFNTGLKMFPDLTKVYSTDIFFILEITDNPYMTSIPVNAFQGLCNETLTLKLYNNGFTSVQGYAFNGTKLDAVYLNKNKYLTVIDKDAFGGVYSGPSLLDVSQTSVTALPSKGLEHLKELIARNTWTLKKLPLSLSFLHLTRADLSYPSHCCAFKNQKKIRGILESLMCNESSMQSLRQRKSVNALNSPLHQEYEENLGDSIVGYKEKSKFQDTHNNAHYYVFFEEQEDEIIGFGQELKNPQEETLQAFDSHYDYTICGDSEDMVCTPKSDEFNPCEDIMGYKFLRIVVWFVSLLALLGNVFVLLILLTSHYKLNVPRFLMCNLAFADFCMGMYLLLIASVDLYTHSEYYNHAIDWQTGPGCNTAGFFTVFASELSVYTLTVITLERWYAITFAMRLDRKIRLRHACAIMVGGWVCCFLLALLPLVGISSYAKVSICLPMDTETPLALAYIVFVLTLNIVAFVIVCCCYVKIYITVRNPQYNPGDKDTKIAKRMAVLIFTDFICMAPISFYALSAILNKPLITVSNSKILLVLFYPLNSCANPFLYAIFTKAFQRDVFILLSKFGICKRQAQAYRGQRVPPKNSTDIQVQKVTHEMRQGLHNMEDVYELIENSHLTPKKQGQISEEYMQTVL

| SMILES | Potency [1] | outcome [2] | Potency [3] | Potency [4] | Potency [5] | Potency [6] | outcome [7] | outcome [8] | Potency [9] | Potency [10] |
| --- | --- | --- | --- | --- | --- | --- | --- | --- | --- | --- |
| C=C(Cl)CSC(=S)N(CC)CC | inactive | inactive | inactive | inactive | inactive | – | – | – | – | – |
| CCOc1cc(OP(=S)(OC)OC)nc(CC)n1 | inactive | inactive | inactive | – | inactive | inactive | inactive | – | – | – |
| COC(=O)c1ccccc1CS(=O)(=O)NC(=O)Nc1nc(OC)cc(OC)n1 | – | inactive | inactive | inactive | inactive | inactive | inactive | inactive | – | – |
| CCN1CCCC1CNC(=O)C(O)(c1ccccc1)c1ccccc1 (stereo not given) | – | – | inactive | – | inactive | – | inactive | inactive | inactive | – |
| Cl/C=C/CCl | inactive | inactive | inactive | inactive | inactive | – | inactive | inactive | – | – |
| NNCc1ccccc1 | – | – | inactive | – | – | – | inactive | inactive | inactive | – |
| COC(=O)c1ccc(CBr)cc1 | inactive | inactive | inactive | inactive | inactive | – | inactive | inactive | – | inactive |
| C(COCC1CO1)OCC1CO1 (stereo not given) | – | – | inactive | – | inactive | – | inactive | inactive | 34.4 µM (active) | – |
| C#CCOC(=O)/C=C(C)/C=C/CC(C)CCCC(C)C (stereo not given) | – | – | inactive | – | – | inactive | inactive | inactive | inactive | – |
| CCNc1nc(NCC)nc(SC)n1 | – | – | inactive | inactive | inactive | inactive | inactive | inactive | – | – |
| CON(C)C(=O)Nc1ccc(Br)cc1 | – | – | inactive | – | inactive | – | inactive | inactive | inactive | – |
| CC[C@H](O)C(C[C@H](C)N(C)C)(c1ccccc1)c1ccccc1 | – | – | inactive | – | – | inactive | inactive | inactive | – | – |
| O=C(NC(=O)c1c(F)cccc1F)Nc1cc(Cl)c(F)c(Cl)c1F | – | – | inactive | inactive | inactive | – | inactive | inactive | – | – |
| CCc1ccc(C2CCNCC2)cc1 | inactive | inactive | inactive | inactive | inactive | inactive | inactive | inactive | – | inactive |
| CNC(=O)NC(O)C(Cl)(Cl)Cl (stereo not given) | inactive | inactive | inactive | inactive | – | inactive | inactive | inactive | – | inactive |
| CC1N=C(N)OC1c1ccccc1 (stereo not given) | inactive | – | inactive | – | – | inactive | inactive | inactive | – | – |
| CNC(=O)Oc1cc(C)c(N(C)C)c(C)c1 | – | inactive | inactive | inactive | inactive | – | inactive | inactive | – | – |
| ClCCN1CCCC1 | inactive | inactive | inactive | inactive | inactive | inactive | inactive | inactive | – | – |
| CCSC(=O)Cl | inactive | inactive | inactive | – | inactive | – | inactive | inactive | – | inactive |
| CCC(=O)OC1(c2ccccc2)CCN(C)CC1 | – | – | inactive | – | inactive | – | inactive | inactive | – | – |
| Cn1c(N)nc2c3cccnc3ccc21 | inactive | – | inactive | inactive | inactive | inactive | – | – | – | – |
| [O-][Br+2]([O-])O | – | – | – | inactive | inactive | inactive | inactive | inactive | – | inactive |
